Test results taken from ChEMBL document CHEMBL1157539, “Thousands of chemical starting points for antimalarial lead identification” (Nature, 2010).

How the values were obtained:
Assay type in all cases: functional
[1] = system: Plasmodium falciparum; assay: GSK_TCMDC: Inhibition of Plasmodium falciparum 3D7 in whole red blood cells, using parasite LDH activity as an index of growth. Test compounds present at 2uM
[2] = system: Plasmodium falciparum; assay: GSK_TCMDC: Inhibition of Plasmodium falciparum Dd2 in whole red blood cells, using parasite LDH activity as an index of growth. Test compounds present at 2uM
[3] = system: HepG2; assay: GSK_TCMDC: Percent inhibition of human HepG2 cell line. Test compounds present at 10uM.

Row | Compound | Inhibition [1] [%] | Inhibition [2] [%] | Inhibition [3] [%]
1 | CC(=O)N1N=C(c2ccc(Cl)cc2)Sc2c1nc(C1CCCCC1)n2C(C)=O | 100 | 67 | 1
2 | Br.CCCCC(NCC)c1ccc(OCCOc2ccc(C(CCCC)NCC)cc2)cc1 (stereo not drawn) | 100 | 99 | 100
3 | O=C(Nc1ccc(N2CCCN(Cc3cccc(F)c3)CC2)cc1)c1cccs1.O=C(O)C(F)(F)F | 96 | 96 | 2
4 | Cc1cc(CN2C(=O)C(c3ccccc3)(c3ccccc3)N=C2N)c(C(F)(F)F)o1 | 97 | 84 | 11
5 | CCN(CC)CCCC(C)Nc1c(-c2ccc(C)cc2)cnc2ccccc12 (stereo not drawn) | 85 | 65 | 8
6 | CCN1CCC(N(Cc2ccc(-c3ccc(C(F)(F)F)s3)cc2)C(=O)Cn2c(CCc3cccc(F)c3F)nc(=O)c3ccccc32)CC1.O=C(O)C(O)C(O)C(=O)O | 93 | 95 | 47
7 | COc1ccc(NC(=O)c2ccc(-c3ccc(-c4cccnc4)cc3)c(C)c2)cc1OCCN(C)C.Cl | 99 | 73 | 24
8 | Cl.N#Cc1ccc2c(c1)CCN(CCC1CCC(NC(=O)c3cc4ccc(Cl)cc4[nH]3)CC1)C2 (stereo not drawn) | 100 | 0 | 5
9 | CN1CCN(CCCN(Cc2cccc(-c3ccc(CNCCc4ccccc4)cc3)c2)C(=O)Nc2ccccc2)CC1.O=C(O)C(F)(F)F | 100 | 91 | 61
10 | Nc1cccc(CNCc2cccc(-c3ccc(-c4nc5cc(C(F)(F)F)ccc5[nH]4)cc3)c2)c1.O=C(O)C(F)(F)F | 100 | 98 | 6
11 | Cl.Clc1ccc(OCCC2CCN(CCCCCCN3CCCCC3)CC2)cc1Cl | 97 | 36 | 86
12 | OCc1ccc2nc3c(cc2c1)-c1cccc2cccc-3c12 | 96 | 0 | 16
13 | COc1ccc(CNCCCCCCNCCc2ccc(Cl)cc2)cc1OC.Cl | 96 | 0 | 21
14 | COc1ccc2nccc([C@@H](O)CN3CCC(NCCOc4ccccc4C(F)(F)F)CC3)c2c1.O=C(O)C(=O)O | 98 | 95 | 2
15 | Cc1cc(O)c(C(C)C)cc1C1(c2cc(C(C)C)c(O)cc2C)OC(=O)c2ccccc21 | 95 | 18 | 8
16 | CCc1cc(NC2CCN(C)CC2)nc(Nc2ccc(C)cc2)n1 | 95 | 11 | 3
17 | O=C(Nc1cccc(CN2CCCN(Cc3ccc(O)cc3)CC2)c1)c1cc(F)cc(F)c1.O=C(O)C(F)(F)F | 100 | 13 | 15
18 | Cc1cc(NCCCCCCN)nc(Nc2ccc(Cl)cc2)n1 | 100 | 26 | 25
19 | O=C(O)C(F)(F)F.c1ccc(CN2CCC(NCc3ccccc3-c3cccc(CNCc4ccc5c(c4)OCO5)c3)CC2)cc1 | 100 | 69 | 37
20 | O=C(NCCCCN1CC=C(c2ccc3c(c2OCc2ccccc2)CCCC3)CC1)c1ccc(-c2ccc(C(F)(F)F)cc2)cc1 | 97 | 82 | 19
21 | Cc1cccc(-c2nc(Nc3ccncc3)c3ccc([N+](=O)[O-])cc3n2)n1 | 87 | 13 | 0
22 | O=C(c1ccc(Cl)cc1)N1CCOC(CCN2CCC(c3ccccc3)CC2)(c2ccc(Cl)c(Cl)c2)C1 (stereo not drawn) | 98 | 68 | 19
23 | CN(C)Cc1cccc(-c2ccc(Nc3nccc(NCC(O)c4ccccc4)n3)cc2)c1 (stereo not drawn) | 100 | 77 | 75

Row | Compound | Inhibition [1] [%] | Inhibition [2] [%] | Inhibition [3] [%]
24 | CCCCCCOc1ccc(C(=O)NCCCC2CCN(CCCCCNC(=O)C=Cc3ccc(Cl)c(Cl)c3)CC2)cc1 | 94 | 25 | 22
25 | CS(=O)(=O)N1CC2(CCN(CCC(NC(=O)/C=C/c3ccccc3)c3ccc(Cl)c(Cl)c3)CC2)c2ccccc21 (stereo not drawn) | 97 | 55 | 18
26 | CCc1cn(CCOC)c2ccc(C(=O)N[C@@H](Cc3ccccc3)[C@H](O)CNC(C)(C)CCCC(C)C)cc12.O=CO | 98 | 98 | 35
27 | COc1ccc2c(c1)CCCC2NCCCCNC(=O)c1ccc(NC(=O)c2ccc(Cl)cc2)cc1 (stereo not drawn) | 100 | 49 | 27
28 | CS(=O)(=O)O.FC(F)(F)COc1ccc2ccccc2c1CNCCCCCCNCc1c(OCC(F)(F)F)ccc2ccccc12 | 100 | 95 | 99
29 | CC(C)C[C@H]1c2[nH]c3ccc(Cl)cc3c2CCN1C(=O)CCc1ccccc1 | 95 | 81 | 0
30 | Cc1cc(=O)c(-c2ccc(OCCSc3ccc(C(F)(F)F)cn3)cc2)c(C)[nH]1 | 97 | 96 | 2
31 | O=C(Nc1cccc(-c2ccc(-c3nc4cc(F)ccc4[nH]3)s2)c1)c1cccnc1 | 100 | 72 | 46
32 | COc1cc(-c2nc(-c3ccncc3)c(-c3ccc4c(c3)CCC4=NO)[nH]2)ccc1OCCN1CCN(C)CC1.Cl | 99 | 77 | 53
33 | COc1ccc(CNCc2cccc(-c3ccc(-c4nc5ccccc5[nH]4)s3)c2)cc1.O=C(O)C(F)(F)F | 90 | 52 | 14
34 | O=C(Nc1ccc(Cl)c(C(F)(F)F)c1)N[C@H]1CCN(CCCCCNC(=O)C2CC2c2ccc(Cl)c(Cl)c2)C1 (stereo partly drawn) | 94 | 0 | 39
35 | O=C(Nc1cccc(-c2cccc(F)c2)c1)C1CCN(Cc2ccc(O)cc2)CC1 | 87 | 2 | 13
36 | CN1CCC(N(Cc2ccc(N3CCN(Cc4c[nH]c5ccc(Cl)cc45)CC3)nc2)C2CC2)CC1 | 100 | 76 | 96
37 | COc1c(CNCCCCCCNCc2c(OC)c(OC)c3ccccc3c2OC)c(OC)c2ccccc2c1OC.CS(=O)(=O)O | 96 | 98 | 100
38 | Cc1cc(N[C@@H](Cc2ccccc2)C(=O)NCCOc2ccccc2)nc(NCCc2ccccc2)n1.O=C(O)C(F)(F)F | 100 | 68 | 12
39 | O=C(NC1CC1)c1cnc(N2CCN(Cc3c(F)cccc3Cl)CC2)c(Cl)c1.O=C(O)C(F)(F)F | 93 | 93 | 0
40 | CCn1ncc(Cl)c1CN(C)S(=O)(=O)c1ccc(Br)cc1 | 90 | 70 | 9
41 | CCN(CC)CCN(Cc1ccc(-c2ccc(C(F)(F)F)cc2)cc1)C(=O)Cn1c(CCc2cc(F)c(F)c(F)c2)nc(=O)c2ccccc21.O=C(O)C(O)C(O)C(=O)O | 100 | 70 | 31
42 | Cl.O=c1nc(NCCCNCc2cc3c(Cl)cc(Cl)cc3[nH]2)[nH]c2ccccc12 | 91 | 4 | 10
43 | Cc1cccc2nc(-c3ccc(-c4cccc(NC(=O)Nc5cccc(C#N)c5)c4)cc3)[nH]c12 | 100 | 86 | 25
44 | CC(=O)Nc1ccc(OCCCCN(Cc2ccccc2C(F)(F)F)c2ccc(C#N)c(C(F)(F)F)c2)c(Cl)c1 | 98 | 71 | 0
45 | CN1CCCC(COc2cc3c(cc2Br)CCN3C(=O)Nc2ccc(-c3ccncc3)c(Cl)c2)C1 (stereo not drawn) | 100 | 96 | 99
46 | COc1cc(Nc2nccc(NCC(O)c3ccc(C(F)(F)F)cc3)n2)cc(OC)c1OC (stereo not drawn) | 91 | 14 | 45
